# According to PubChem BioAssay AID624297 (National Center for Advancing Translational Sciences (NCATS), 2012):
# Among all 340,000 compounds or so, about 6,200 (1.8%) were called active. Not shown: some 10% with an inconclusive outcome. Calls follow the shape of the dose curve; as a rule, active = well fitted activation curve with a large enough effect; inconclusive = small, poorly fitted or top-dose-only effect; inactive = no such curve, though single readings can be large or run the other way. The entries come from a sample that favours actives as a whole. Entries that show only a call come without a potency.
# Experiment: A quantitative high throughput screen for small molecules that induce DNA re-replication in SW480 colon adenocarcinoma cells. Also: nearly all actives have a fitted effect of over 55% in size.
# Conditions: Hoechst DNA content imaging, 48 h; series mostly up to 46.1 µM
# From the text: H Molecular Libraries Probe Production Network [MLPCN] NIH Chemical Genomics Center [NCGC] MLPCN Grant: Fast Track K99 CA136555 Assay Provider: Melvin DePamphilis, NICHD, NIH Assay Overview Eukaryotic cells normally restrict genome duplication to once per cell division. When this process is aberrant, DNA re-replication occurs when cells reinitiate DNA replication before the first round of replication is complete. DNA re-replication induces the DNA damage response, arrests cell proliferation, and triggers apoptosis. The cell cycle components cyclin A, Cdt-1, Cdc6 and geminin are critical regulators of this process and their misregulation results in DNA re-replication in normal and cancer cells. To identify compounds that induce re-replication in normal cells, an image-based assay was used to measure DNA content of nuclei, as detected by the fluorescent DNA binding dye, Hoechst. Cell nuclei were imaged by a fluorescence scanning plate imager and compounds that induce DNA re-replication were identified by the increase of nuclei with elevated fluorescence intensity
# For screening, 250 cells in 5 uL/well were dispensed into black clear 1536-well plates (Aurora) using a solenoid-based dispenser. Following transfer of 23 nL compound or DMSO vehicle by a pin tool, the plates were incubated 48 hr at 37 C and 5% CO2. After addition of 1 uL/well Hoescht stain, the plates were incubated 40 min at 37 C, 5% CO2 and total intensity of fluorescent objects (nuclei) were enumerated by an Acumen Explorer Ex3 (TTP LabTech) fluorescence scanning plate imager (405 nm excitation, 500-530 nm emission). Keywords: NIH Roadmap, MLPCN, MLI, MLSMR, qHTS, NCGC, DNA replication, cancer
# Potency is read from the fitted curve at half-maximal effect.
Compound,Potency,re-replication activation
CCOC(=O)C1=C(c2ccccc2)NC(=S)NC1c1ccc(Cl)cc1 (configuration not stated),inactive,
O=C(CSc1ncn[nH]1)Nc1ccc(Br)cc1Br,inactive,
COc1cc(OC)cc(C(=O)NC(C(=O)N2CCC2)C(C)C)c1 (configuration not stated),inactive,
O=C(CN1C(=O)NC2(CCOc3ccccc32)C1=O)Nc1cccc([N+](=O)[O-])c1 (configuration not stated),inactive,
CCCOc1ccc(Cn2ccnc2)cc1[N+](=O)[O-],inactive,
COc1ccc(-c2ccc3c(c2)[C@@H]2C[C@H](N(C)S(=O)(=O)c4ccccc4)[C@H]([C@H](C)O)C(=O)N2CC3)cc1,inactive,
NC(=O)C1(Nc2ccc(-c3ccccc3)cc2)CCCC1,inactive,
c1ccc(-c2cc3c(NCC4COc5ccccc5O4)ncnc3s2)cc1 (configuration not stated),18.4 µM (active),
CCOc1ccccc1NC(=O)Cc1cccs1,inactive,
CCOc1ccccc1N1CCN(C(=O)c2ccc3[nH]c(C)c(C)c3c2)CC1,18.4 µM (active),
COc1ccccc1NC(=O)CN(c1ccccc1OC)S(=O)(=O)c1ccccc1,inactive,
O=C(COC(=O)C1CCCO1)Nc1nc(-c2ccc(F)cc2)cs1 (configuration not stated),inactive,
CCCn1nc(NC(=O)C(C)C)c2cc3cc(OC)ccc3nc21,9.2 µM (active),
Cc1ccc(S(=O)(=O)c2c(COC(=O)c3cccc(Cl)c3)c(-c3ccccc3)nn2C)cc1,inactive,
CCOC(=O)C1=C(C)Nc2nc3ccccc3n2C1c1cccs1 (configuration not stated),inactive,
NC(=O)c1ncn([C@@H]2O[C@H](CN=C3NS(=O)(=O)c4ccccc43)[C@@H](O)[C@H]2O)n1,inactive,
COc1cc(OC)c(C(=O)NNC(=O)c2ccc(NS(=O)(=O)c3cccs3)cc2)cc1OC,inactive,
CCOc1ccc2nc(NC(=O)c3cc([N+](=O)[O-])ccc3N3CCOCC3)sc2c1,inactive,
COc1ccc(C(=O)COC(=O)CN2C(=O)C3CC=CCC3C2=O)c(OC)c1 (configuration not stated),inactive,
O=C(CN1C(=O)C2C3CCC(C3)C2C1=O)Oc1ccc2ccccc2c1 (configuration not stated),inactive,
COc1ccc(CCNC(=O)c2ccc(NC(=O)CC3SC(N4CCCCC4)=NC3=O)cc2)cc1OC (configuration not stated),inactive,
COc1ccc(OC)c2[nH]c(=O)c(CCNC(=O)C(=O)c3c[nH]c4ccccc34)cc12,20.6 µM (active),
COc1ccc(CNc2nc(NCc3ccc(OC)cc3)c3ncn(C4CCCC4)c3n2)cc1,4.61 µM (active),

Compound,Potency,re-replication activation
COc1ccc(CNC(=O)C2CC(c3ccc(C(F)(F)F)cc3)=NO2)cc1 (configuration not stated),inactive,
Cc1ccc(S(=O)(=O)N2[C@@H](c3cccc4ccccc34)C(C(=O)O)=C[C@H]2C(C)(C)C)cc1,,-25.3% [at 9.22 µM] (inactive)
CC(=O)c1ccc(NC(=O)C(C)OC(=O)c2ccc(NS(=O)(=O)c3ccc4[nH]c(=O)[nH]c4c3)cc2)cc1 (configuration not stated),inactive,
O=C(COC(=O)c1ccccc1O)NCc1ccco1,inactive,
CN(C(=O)c1cccc(NC(=O)Cc2ccc(NC(=O)C3CCCN(C(=O)C4CCCC4)C3)cc2)c1)C1CCC1 (configuration not stated),,-19.7% [at 9.22 µM] (inactive)
CN(C)c1ccc(C2N(C)C(=O)c3ccccc3N2C)cc1 (configuration not stated),inactive,
CCC(CO)Oc1cc(NC(=O)c2cccc(F)c2)c2ncn(C(C)C)c2c1 (configuration not stated),inactive,
O=[N+]([O-])c1ccc(COc2ccccc2CN2CCOCC2)cc1,,-7.64% [at 9.22 µM] (inactive)
CCC(C)C1(C2CCCC2)NC(=O)NC1=O (configuration not stated),inactive,
COc1ccccc1NC1=NC(c2ccc(Cl)cc2)N=C(N)N1 (configuration not stated),20.6 µM (active),
Cc1ccc2nc3c(cc(C(=O)NCCc4ccccc4)c(=N)n3CC3CCCO3)c(=O)n2c1 (configuration not stated),11.6 µM (active),
c1ccc2c(c1)OC1OC2Oc2ccccc21,inactive,
Cc1nc(N)sc1-c1ccccc1,inactive,
COC(=O)C1CC2=C(CC(C)(C)CC2=O)N(c2ccccc2)C1=O (configuration not stated),inactive,
Cc1c(NS(=O)(=O)c2cccc(C(=O)Nc3ccc(SC(F)F)cc3)c2)c(=O)n(-c2ccccc2)n1C,inactive,
C=CCN(CC=C)S(=O)(=O)c1ccc(C(=O)Nc2nc3c(s2)CCc2ccccc2-3)cc1,14.6 µM (active),
Cc1ccc(C)c(S(=O)(=O)N(C)c2ccc(OC(=O)C3CCN(C(=O)c4ccc(F)cc4)CC3)cc2)c1,inactive,
Oc1ccccc1CN1CCN(C(c2ccccc2)c2ccccc2)CC1,inactive,
Cc1nc2ccccc2nc1N/N=C/c1ccc(O)cc1O,1.64 µM (active),
Cc1cccn2c(=O)c3cc(C#N)c(=NC(=O)c4cccnc4)n(CC4CCCO4)c3nc12 (configuration not stated),18.4 µM (active),
Cc1cc(C(=O)Nc2nnc(C3CC3)s2)c(C)s1,inactive,
CCCOc1ccc(C(=O)C(CCC(CNCC)C(=O)c2ccc(OCCC)cc2)CNCC)cc1 (configuration not stated),9.2 µM (active),
Oc1ccc(Br)cc1C=Nc1ccc2[nH]ncc2c1,inactive,

Compound,Potency,re-replication activation
CNC[C@@H]1Oc2c(NS(C)(=O)=O)cccc2C(=O)N([C@@H](C)CO)C[C@H]1C,inactive,
CCc1nc(C)cn1S(=O)(=O)c1cc(OC)c(C)cc1C,inactive,
C[C@@H]1CN([C@H](C)CO)C(=O)c2cc(NC(=O)NC3CCCCC3)ccc2O[C@H]1CN(C)S(C)(=O)=O,inactive,
Cc1cn([C@H]2CC(F)[C@@H](CO)O2)c(=O)[nH]c1=O (some centres not stated),inactive,
Cn1ncc(Br)c1C(=O)NCc1cccs1,inactive,
COc1ccc2c(c1OC)C(=O)OC2Nc1nc(-c2ccccc2)cs1 (configuration not stated),6.51 µM (active),
CC(Sc1nncn1C)C(=O)NCCC1=CCCCC1 (configuration not stated),inactive,
CCCCN(C(=O)c1cccc(N2C(=O)c3ccccc3C2=O)c1)c1c(N)n(CCCC)c(=O)[nH]c1=O,inactive,
COCCN(C(=O)CSCc1ccc(C)cc1)c1c(N)n(CC(C)C)c(=O)[nH]c1=O,inactive,
CNC(=S)NNC(=O)c1cccn(Cc2ccccc2)c1=O,inactive,
COC(=O)C1=C(C)N(C)C(=O)NC1c1ccc([N+](=O)[O-])o1 (configuration not stated),23.1 µM (active),
CSCCC(NS(=O)(=O)c1ccc(C)cc1)C(=O)N(C)CC(=O)Nc1ccccc1Br (configuration not stated),inactive,
CC(C)C(NC(=O)c1c(F)cccc1F)C(=O)NNC(=O)c1ccccc1 (configuration not stated),inactive,
O=C1C=CN2CCCC2CC1 (configuration not stated),inactive,
COc1ccc(-c2cc(C(=O)NCCCn3ccnc3)no2)cc1,inactive,
Cc1[nH]n(-c2ccc([N+](=O)[O-])cc2)c(=O)c1C=NCCN1CCN(C(=O)c2ccccc2F)CC1,inactive,
Cc1ccc(S(=O)(=O)N2CCN(C(=O)Cn3c(=O)cnc4ccccc43)CC2)c(C)c1,inactive,
COc1cc(C(=O)NC2CCN(Cc3ccccc3)CC2)cc(Cl)c1OC(C)C,18.4 µM (active),
CC(C)(C)C(=O)Nc1cccc(-c2ccc[nH]2)n1,inactive,
COc1ccc(CNC(=O)COC(=O)C2=Cc3ccccc3OC2)cc1,inactive,
O=C(C1CCN(Cc2ccc(Cl)cc2)CC1)N1CCN(Cc2ccc3c(c2)OCO3)CC1,inactive,
